Source: PubChem BioAssay (NCI)
This is part of a sample that, as a whole, favours compounds with a hit. Of some 83,000 tested, about 20% had one in any assay.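 Negative percent growth values reflect cell death: -40 means 40% of the cells present at the start died, and -100 means all died.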 The source made the active and inactive calls. The calls were made as follows: active = growth percent below 10; inactive = the rest.

Key:
Assay in all cases: NCI-60 one-dose screen, 48 h (100 = growth as untreated, 0 = no growth, -100 = all killed)
Conditions in all cases: 10 µM unless noted
SR leukemia = tested on: SR leukemia
RPMI-8226 leukemia = tested on: RPMI-8226 leukemia
OVCAR-8 ovarian = tested on: OVCAR-8 ovarian
OVCAR-5 ovarian = tested on: OVCAR-5 ovarian
OVCAR-4 ovarian = tested on: OVCAR-4 ovarian
SK-OV-3 ovarian = tested on: SK-OV-3 ovarian
IGROV1 ovarian = tested on: IGROV1 ovarian
OVCAR-3 ovarian = tested on: OVCAR-3 ovarian
NCI/ADR-RES ovarian = tested on: NCI/ADR-RES ovarian

Measured: growth

CNC(=O)CN1CCC(Oc2cc3c(Nc4cccc(Cl)c4F)ncnc3cc2OC)CC1
inactive: SR leukemia 63.8% | RPMI-8226 leukemia 70.9% | OVCAR-8 ovarian 45.6% | OVCAR-5 ovarian 25.3% | OVCAR-4 ovarian 70.5% | OVCAR-3 ovarian 46.3% | NCI/ADR-RES ovarian 56.6%
active: SK-OV-3 ovarian -22.4% | IGROV1 ovarian -25.2%

Cc1csc(-c2nnc(Nc3ccc(Oc4ncccc4-c4ccnc(N)n4)cc3)c3ccccc23)c1
inactive: RPMI-8226 leukemia 51.8% | OVCAR-8 ovarian 31% | OVCAR-5 ovarian 51.5% | OVCAR-4 ovarian 60.3% | SK-OV-3 ovarian 53% | IGROV1 ovarian 24.5% | OVCAR-3 ovarian 56% | NCI/ADR-RES ovarian 50%
active: SR leukemia 3.4%

Cc1cn(-c2cc(NC(=O)c3ccc(C)c(Nc4nccc(-c5cnccn5)n4)c3)cc(C(F)(F)F)c2)cn1
inactive: SR leukemia 21.5% | RPMI-8226 leukemia 54% | OVCAR-8 ovarian 47.1% | OVCAR-5 ovarian 79% | OVCAR-4 ovarian 99.7% | SK-OV-3 ovarian 59.4% | IGROV1 ovarian 85.1% | OVCAR-3 ovarian 103% | NCI/ADR-RES ovarian 63.8%

COc1cc2c(cc1OCCCCCCN1CCN(c3ncnc4ccccc34)CC1)N=CC1CCCN1C2=O (stereo unspecified)
active: SR leukemia -29.6% | RPMI-8226 leukemia -47.4% | OVCAR-8 ovarian -12.1% | OVCAR-4 ovarian -14.4% | IGROV1 ovarian 1.08% | OVCAR-3 ovarian -6.78% | NCI/ADR-RES ovarian 6.93%
inactive: OVCAR-5 ovarian 10.2% | SK-OV-3 ovarian 20.7%

O=C(c1ccc(F)c(F)c1Nc1ccc(I)cc1F)N1CC(O)([C@@H]2CCCCN2)C1
active: SR leukemia -15.2% | OVCAR-5 ovarian 7.14% | IGROV1 ovarian 2.25%
inactive: RPMI-8226 leukemia 26.7% | OVCAR-8 ovarian 47.9% | OVCAR-4 ovarian 27.8% | SK-OV-3 ovarian 29.2% | OVCAR-3 ovarian 58.7% | NCI/ADR-RES ovarian 39.7%

N#Cc1c(NC(=O)c2cccs2)[n+]([O-])c2ccc(F)cc2[n+]1[O-]
inactive: SR leukemia 77% | RPMI-8226 leukemia 93.2% | OVCAR-8 ovarian 95.6% | OVCAR-5 ovarian 108% | OVCAR-4 ovarian 85.7% | SK-OV-3 ovarian 82.6% | IGROV1 ovarian 68.9% | OVCAR-3 ovarian 98.3% | NCI/ADR-RES ovarian 111%

CC(C)=CCc1cc2c(cc1O)C1=C(C(=O)C3=C(NCCS3(=O)=O)C1=O)C(C=C(C)C)O2 (stereo unspecified)
inactive: RPMI-8226 leukemia 43.3% | OVCAR-8 ovarian 13.4% | OVCAR-5 ovarian 154% | OVCAR-4 ovarian 32.9% | SK-OV-3 ovarian 69.3% | NCI/ADR-RES ovarian 86.6%
active: SR leukemia 6.83% | IGROV1 ovarian 1.26% | OVCAR-3 ovarian -0.915%

O=C1C=CC2(NN=C(c3ccccc3)N2c2ccc(Cl)cc2)c2cccc(O)c21 (stereo unspecified)
inactive: SR leukemia 36.8% | RPMI-8226 leukemia 64% | OVCAR-8 ovarian 43.4% | OVCAR-5 ovarian 47.6% | OVCAR-4 ovarian 43.3% | SK-OV-3 ovarian 102% | IGROV1 ovarian 66.7% | OVCAR-3 ovarian 13.5% | NCI/ADR-RES ovarian 45.1%

CC(C)(C)c1ccc(Cn2cc(CSc3nc4ccccc4s3)nn2)cc1
inactive: SR leukemia 98.7% | RPMI-8226 leukemia 97.2% | OVCAR-8 ovarian 92% | OVCAR-5 ovarian 94.4% | OVCAR-4 ovarian 97.5% | SK-OV-3 ovarian 96.6% | IGROV1 ovarian 90.7% | OVCAR-3 ovarian 107% | NCI/ADR-RES ovarian 92.8%

O=C(NOCCO)c1ccc2cncn2c1Nc1ccc(I)cc1F
inactive: SR leukemia 56.9% | RPMI-8226 leukemia 72.8% | OVCAR-8 ovarian 58.6% | OVCAR-5 ovarian 19.3% | OVCAR-4 ovarian 70.8% | SK-OV-3 ovarian 49% | IGROV1 ovarian 26.2% | OVCAR-3 ovarian 102% | NCI/ADR-RES ovarian 71.8%

Cn1cc(-c2[nH]c3cc(NC(=O)[C@H](N)C4CCCCC4)cc4c3c2C=NNC4=O)cn1
inactive: OVCAR-5 ovarian 13% | OVCAR-4 ovarian 20.9% | NCI/ADR-RES ovarian 49.7%
active: SR leukemia -15.7% | RPMI-8226 leukemia -18.1% | OVCAR-8 ovarian -29.5% | SK-OV-3 ovarian 6.78% | IGROV1 ovarian -27.4% | OVCAR-3 ovarian -13%

C=CCN1C(=O)c2cccc3c(-c4ccc5c(c4)ncn5C4CCCCC4)ccc(c23)C1=O
inactive: SR leukemia 39.8% | RPMI-8226 leukemia 29.5% | OVCAR-8 ovarian 49.5% | OVCAR-5 ovarian 75.3% | OVCAR-4 ovarian 32.3% | SK-OV-3 ovarian 73.4% | IGROV1 ovarian 67.1% | OVCAR-3 ovarian 62.4% | NCI/ADR-RES ovarian 39.6%

Cc1cccc(Cl)c1NC(=O)c1cnc(Nc2cc(N3CCOCC3)cc(S(C)(=O)=O)c2)s1
active: OVCAR-8 ovarian -2.17% | SK-OV-3 ovarian -23.8% | IGROV1 ovarian -49.1%
inactive: SR leukemia 43.3% | RPMI-8226 leukemia 70.5% | OVCAR-5 ovarian 15.6% | OVCAR-4 ovarian 53.8% | OVCAR-3 ovarian 32.1% | NCI/ADR-RES ovarian 64.4%

O=C(NC1CCNCC1)c1[nH]ncc1NC(=O)c1c(Cl)cccc1Cl
active: SR leukemia 2.12% | RPMI-8226 leukemia 1.32% | OVCAR-8 ovarian 9% | OVCAR-5 ovarian 9.52% | OVCAR-4 ovarian 8.44% | SK-OV-3 ovarian 7.3% | OVCAR-3 ovarian 4.35%
inactive: IGROV1 ovarian 10.2% | NCI/ADR-RES ovarian 85%
